The record followed here is PubChem BioAssay.

Activity calls are given as the source filed them.

The subject of experiment [1] is Plasmodium falciparum Sir2 (PF13_0152, Sir2A). The experiment is described as follows: Plasmodium falciparum Sir2A binding compounds – biochemical, small-molecule microarray, 635 nm fluorescence, primary screen (AID 1098).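 Note: score merges spot fluorescence intensity with its signal-to-noise ratio.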 As to conditions: fluorescence 635 nm, higher = more signal.
A short description of experiment [2]: probe aDKK1 binding to arrayed compounds – biochemical, biotinylated probe, 635/667 nm fluorescence, primary screen (AID 1099).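 Note: score merges 667nm spot fluorescence with signal to noise across triplicate slides.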 As to conditions: small-molecule microarray, higher = more signal.
Experiment [3] can be described thus: probe aCHRDL2 binding to arrayed compounds – biochemical, biotinylated probe, 635/667 nm fluorescence, primary screen (AID 1100). As to conditions: small-molecule microarray, higher = more signal.
Experiment [4] is described as follows: change in splice reporter luminescence, either direction, cell-based, HEK293, spliceosome inhibition project, primary screen (AID 1101).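 Note: HEK293 cells carrying a splicing-competent luciferase reporter gene; test concentration not given here.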 As to conditions: HEK293 splicing luciferase reporter, 24 h, higher = more signal, called active from +8 up or from −8 down. (In general: A reporter such as luciferase makes a cellular process visible.)
Experiment [5] addresses Fibroblast growth factor 10 (Homo sapiens) (UniProt O15520). The experiment is described as follows: compounds binding fibroblast growth factor 10 – biochemical, small-molecule microarray, 635 nm fluorescence, primary screen (AID 1102). As to conditions: FGF10 binding, fluorescence 635 nm, higher = more signal.
Experiment [6] has as its system glycogen synthase kinase-3 (GSK3A per assay name; protocol says GSK3B). The experiment is described as follows: compounds binding glycogen synthase kinase-3 – biochemical, small-molecule microarray, 635 nm fluorescence, GSK3A, primary screen (AID 1103). Note: the record names both GSK3A and GSK3B. As to conditions: fluorescence 635 nm, higher = more signal.
The target of experiment [7] is Epidermal growth factor receptor (Homo sapiens) (UniProt P00533). The experiment is described as follows: compounds binding epidermal growth factor receptor – biochemical, small-molecule microarray, 635 nm fluorescence, primary screen (AID 1104).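 Note: score merges 667 nm emission intensity with spot signal to noise over triplicate slides.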 As to conditions: EGFR binding, higher = more signal.
Epidermal growth factor receptor (Homo sapiens), sequence (P00533 whole entry, looked up): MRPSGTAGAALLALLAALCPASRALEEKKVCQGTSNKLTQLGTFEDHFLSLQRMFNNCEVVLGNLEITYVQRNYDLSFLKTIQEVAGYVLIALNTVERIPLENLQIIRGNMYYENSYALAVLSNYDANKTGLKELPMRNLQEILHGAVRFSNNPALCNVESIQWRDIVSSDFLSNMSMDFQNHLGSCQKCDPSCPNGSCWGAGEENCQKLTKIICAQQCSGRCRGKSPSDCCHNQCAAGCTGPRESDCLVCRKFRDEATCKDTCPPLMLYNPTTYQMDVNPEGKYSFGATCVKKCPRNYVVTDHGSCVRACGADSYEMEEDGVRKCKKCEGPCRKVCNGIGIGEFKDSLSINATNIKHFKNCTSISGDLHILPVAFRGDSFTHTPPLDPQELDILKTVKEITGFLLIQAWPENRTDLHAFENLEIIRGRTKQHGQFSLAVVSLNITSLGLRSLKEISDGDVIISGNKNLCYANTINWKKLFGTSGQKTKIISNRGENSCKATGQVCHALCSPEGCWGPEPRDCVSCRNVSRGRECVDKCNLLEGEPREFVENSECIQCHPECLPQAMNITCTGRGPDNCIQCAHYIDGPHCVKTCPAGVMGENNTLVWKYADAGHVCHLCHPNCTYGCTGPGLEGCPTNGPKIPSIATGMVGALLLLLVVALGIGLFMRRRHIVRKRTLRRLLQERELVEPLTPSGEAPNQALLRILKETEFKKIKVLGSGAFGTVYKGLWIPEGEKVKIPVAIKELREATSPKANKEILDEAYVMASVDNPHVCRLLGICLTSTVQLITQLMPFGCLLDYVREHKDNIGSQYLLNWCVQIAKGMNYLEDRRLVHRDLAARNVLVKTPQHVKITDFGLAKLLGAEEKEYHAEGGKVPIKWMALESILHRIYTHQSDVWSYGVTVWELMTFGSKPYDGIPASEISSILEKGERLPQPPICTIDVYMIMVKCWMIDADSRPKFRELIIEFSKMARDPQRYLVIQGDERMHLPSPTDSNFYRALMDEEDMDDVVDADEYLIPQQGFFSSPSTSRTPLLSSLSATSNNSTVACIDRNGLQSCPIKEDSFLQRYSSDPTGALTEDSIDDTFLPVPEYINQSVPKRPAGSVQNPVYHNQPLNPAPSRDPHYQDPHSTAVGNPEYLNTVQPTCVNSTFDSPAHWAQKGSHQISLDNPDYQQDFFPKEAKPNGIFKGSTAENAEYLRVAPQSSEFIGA
Experiment [8] addresses Follistatin-related protein 3 (Homo sapiens) (UniProt O95633). The experiment is described as follows: compounds binding follistatin-related protein 3 – biochemical, small-molecule microarray, 635 nm fluorescence, primary screen (AID 1105).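 Note: score merges emission near 667 nm and signal to noise per printed spot across three slides.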 As to conditions: FSTL3 binding, higher = more signal.
Experiment [9] concerns the target Dickkopf-related protein 1 (Homo sapiens) (UniProt O94907). The experiment is described as follows: small molecules binding DKK1 protein – biochemical, small-molecule microarray, 635 nm fluorescence scan, primary screen (AID 1106).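 Note: score merges emission near 667 nm with signal to noise over three replicate slides.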 As to conditions: higher = more signal.
In experiment [10] the test system is Inhibin beta A chain (activin A). The experiment is described as follows: small molecules binding activin A – biochemical, small-molecule microarray, 635 nm fluorescence scan, primary screen (AID 1107).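 Note: mouse activin A protein probed at 4.33 µg/mL on printed slides; score merges bound-protein fluorescence near 667 nm with spot signal-to-noise.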 As to conditions: INHBA, higher = more signal.
Experiment [11] concerns Human papillomavirus type 1a protein E7 (residues 44-93). The experiment is described as follows: small molecules binding HPV E7 44-93 – biochemical, small-molecule microarray, residues 44-93, 635 nm fluorescence, primary screen (AID 1108).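 Note: E7 fragment applied at 1 µg/mL in TBST for 1 h at 4 C; score combines spot fluorescence with its signal to noise ratio.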 As to conditions: fluorescence 635 nm, higher = more signal.
The nature of experiment [12]: hepatitis C replication reporter changes, two-sided – Huh7 cells, luciferase reporter, HCV replication inhibitor project, primary screen (AID 1109).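 Note: huh7 hepatoma cells harbouring a luciferase neomycin HCV replicon reporter; luciferase luminescence as measure of HCV replicon replication; test concentration not given here.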 As to conditions: Huh7 HCV replicon luciferase reporter, 48 h; higher = more signal.
The target of experiment [13] is Left-right determination factor 2 (Homo sapiens) (UniProt O00292). The experiment is described as follows: small molecules binding LEFTY2 protein – biochemical, small-molecule microarray, 635 nm fluorescence scan, primary screen (AID 1110). As to conditions: higher = more signal.
Left-right determination factor 2 (Homo sapiens), sequence (O00292 whole entry, looked up): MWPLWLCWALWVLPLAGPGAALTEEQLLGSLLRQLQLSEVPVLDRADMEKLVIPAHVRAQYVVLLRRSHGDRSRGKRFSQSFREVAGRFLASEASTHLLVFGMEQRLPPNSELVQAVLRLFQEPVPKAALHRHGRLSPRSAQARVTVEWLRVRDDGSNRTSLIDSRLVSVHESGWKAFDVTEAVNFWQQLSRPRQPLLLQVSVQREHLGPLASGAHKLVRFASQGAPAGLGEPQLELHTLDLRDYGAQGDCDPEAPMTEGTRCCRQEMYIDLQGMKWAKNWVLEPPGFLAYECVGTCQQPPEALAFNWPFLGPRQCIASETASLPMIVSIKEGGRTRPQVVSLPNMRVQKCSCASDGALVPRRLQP
The target of experiment [14] is Calmodulin-1 (Homo sapiens) (UniProt P0DP23). The experiment is described as follows: small molecules binding calmodulin-1 with EGTA – biochemical, small-molecule microarray, Cy5-labelled CALM1, profiling panel (AID 1111).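 Note: labelled calmodulin applied in Tris saline Tween buffer holding calcium plus EGTA and DTT.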 As to conditions: Cy5-CALM1 binding fluorescence, higher = more signal.
Experiment [15] shares this target. The experiment is described as follows: small molecules binding Ca-loaded calmodulin-1 – biochemical, small-molecule microarray, Cy5-labelled CALM1, plus calcium, artefact control for SMM control-protein annotation, profiling panel (AID 1112).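 Note: score merges spot fluorescence with signal to noise from triplicate slides.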 As to conditions: Cy5-CALM1 binding fluorescence, higher = more signal.
Experiment [16] is described as follows: probe aWnt5a binding to arrayed compounds – biochemical, biotinylated probe, 635/667 nm fluorescence, primary screen (AID 1113).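 Note: score merges 667 nm fluorescence intensity with signal-to-noise per printed feature.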 As to conditions: small-molecule microarray, higher = more signal.
Experiment [17] can be described thus: probe aShh binding to arrayed compounds – biochemical, biotinylated probe, 635/667 nm fluorescence, primary screen (AID 1114).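 Note: probe is biotin-labelled aShh protein from a stem cell growth factor screen; measures binding of labelled protein to compounds printed on the slide; score merges feature fluorescence at 667 nm with signal-to-noise.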 As to conditions: small-molecule microarray, higher = more signal.
The nature of experiment [18]: probe aNog binding to arrayed compounds – biochemical, biotinylated probe, 635/667 nm fluorescence, primary screen (AID 1115).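 Note: probe is biotinylated aNog protein used at 0.15 µg/mL for 1 h at 4 C; z-score combines 667 nm fluorescence of each spot with its signal to noise.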 As to conditions: small-molecule microarray, higher = more signal.
In experiment [19] the target is Torsin-1A-interacting protein 1 (Homo sapiens) (UniProt Q5JTV8). The experiment is described as follows: compound microarray binding of lysate hLAP1 – cell lysate, small-molecule microarray, COS7 lysate, 635/667 nm fluorescence, primary screen (AID 1116). As to conditions: 635 nm fluorescence, higher = more signal.
Torsin-1A-interacting protein 1 (Homo sapiens), sequence (Q5JTV8 whole entry, looked up): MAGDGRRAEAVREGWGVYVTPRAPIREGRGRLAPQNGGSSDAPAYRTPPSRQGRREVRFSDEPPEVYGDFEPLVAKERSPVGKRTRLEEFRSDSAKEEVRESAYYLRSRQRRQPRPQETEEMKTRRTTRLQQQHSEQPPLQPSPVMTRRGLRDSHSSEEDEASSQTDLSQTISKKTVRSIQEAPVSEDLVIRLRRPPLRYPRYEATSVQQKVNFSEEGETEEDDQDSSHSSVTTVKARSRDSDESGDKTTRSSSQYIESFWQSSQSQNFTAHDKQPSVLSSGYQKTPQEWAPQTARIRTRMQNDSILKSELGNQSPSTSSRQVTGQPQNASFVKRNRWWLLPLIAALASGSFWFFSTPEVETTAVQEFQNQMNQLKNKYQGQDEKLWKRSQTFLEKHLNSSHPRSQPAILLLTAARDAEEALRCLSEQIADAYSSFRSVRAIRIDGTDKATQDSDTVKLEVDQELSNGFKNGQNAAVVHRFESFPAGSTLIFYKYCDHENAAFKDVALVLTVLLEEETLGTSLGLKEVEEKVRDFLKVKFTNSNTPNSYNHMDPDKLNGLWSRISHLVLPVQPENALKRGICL
Experiment [20] deals with Alpha-bungarotoxin (Bungarus multicinctus) (UniProt P60615). The experiment is described as follows: compounds binding labelled alpha-BTX control protein – biochemical, small-molecule microarray, Alexa647 label, 635/667 nm fluorescence, artefact control for SMM control protein annotation, profiling panel (AID 1117). As to conditions: alpha-BTX-A647 binding fluorescence, higher = more signal.
Alpha-bungarotoxin (Bungarus multicinctus), sequence (P60615 whole entry, looked up): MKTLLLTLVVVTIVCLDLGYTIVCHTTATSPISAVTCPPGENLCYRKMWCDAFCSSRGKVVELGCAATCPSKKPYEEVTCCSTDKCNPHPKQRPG

Dickkopf-related protein 1 (Homo sapiens), sequence (O94907 whole entry, looked up): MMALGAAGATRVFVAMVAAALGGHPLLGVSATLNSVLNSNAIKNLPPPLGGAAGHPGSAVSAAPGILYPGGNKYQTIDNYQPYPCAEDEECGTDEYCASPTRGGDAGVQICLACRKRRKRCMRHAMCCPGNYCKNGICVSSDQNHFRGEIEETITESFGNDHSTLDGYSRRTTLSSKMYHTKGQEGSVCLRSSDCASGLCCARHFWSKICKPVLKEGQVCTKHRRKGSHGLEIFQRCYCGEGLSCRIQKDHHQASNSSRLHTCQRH
Follistatin-related protein 3 (Homo sapiens), sequence (O95633 whole entry, looked up): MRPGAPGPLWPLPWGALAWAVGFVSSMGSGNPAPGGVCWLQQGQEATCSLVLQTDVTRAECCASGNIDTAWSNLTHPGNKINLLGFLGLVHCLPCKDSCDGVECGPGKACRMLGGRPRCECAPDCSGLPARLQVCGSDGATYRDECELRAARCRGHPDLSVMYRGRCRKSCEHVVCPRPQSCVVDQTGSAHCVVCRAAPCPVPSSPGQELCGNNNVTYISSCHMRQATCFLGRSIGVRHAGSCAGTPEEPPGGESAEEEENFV
Fibroblast growth factor 10 (Homo sapiens), sequence (O15520 whole entry, looked up): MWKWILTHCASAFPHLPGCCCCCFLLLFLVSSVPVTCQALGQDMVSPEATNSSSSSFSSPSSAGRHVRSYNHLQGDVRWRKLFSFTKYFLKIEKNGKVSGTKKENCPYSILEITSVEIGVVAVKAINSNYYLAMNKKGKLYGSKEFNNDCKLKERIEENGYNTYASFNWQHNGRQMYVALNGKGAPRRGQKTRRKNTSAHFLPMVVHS

In the case of `CC(C)[C@@H](OCc1ccccc1)[C@H](C)C=NOC[C@@H](C)[C@H](OCc1ccccc1)C(C)C`, the composite z-score in [1] is 0.556; in experiment [2], -0.319; in [3] it was -0.552; in experiment [5], 0.5; in experiment [6], -0.076; in experiment [7], 0.363. The composite z-score in experiment [8] was 0.303; in [9] it was 0.429; in experiment [10], -0.0094; in [11], 0.255; in experiment [13], 0.885; in [14], 0.148. The composite z-score is -0.546 in [15]; -0.101 in experiment [16]; -0.0685 in experiment [17]; -0.132 in experiment [18]; 0.0528 in experiment [19]; 0.312 in experiment [20]. Moreover, the z-score in experiment [4] is 0.741 (inactive); in experiment [12] it was -0.534.

`C[C@H](c1ccccc1)N1C(=O)[C@H]2[C@@H]3C(=CC[C@H]2C1=O)C(=O)[C@H]1O[C@H]1[C@H]3O`: the composite z-score in experiment [1] is 0.816; in experiment [2], -0.191; in experiment [3], -0.559; in experiment [5], 0.388; in [6], 0.359; in experiment [7], 0.626. For the same compound, the composite z-score was 0.359 in experiment [8]; 0.87 in experiment [9]; 0.527 in experiment [10]; -0.546 in experiment [11]; 0.429 in experiment [13]; -0.119 in [14]. Moreover, the composite z-score in experiment [15] was -0.932; in [16], -0.0405; in [17], 0.0402; in experiment [18] it was -0.416; in [19], 0.326; in [20] it was -0.0114. In addition, the z-score in experiment [4] is 4.45 (inactive); in experiment [12], -4.71.

With `CCCCCCc1nc(CCCc2cc3c(c(CCCCCC)n2)[Si](C(C)C)(C(C)C)O[C@H]3c2ccccc2)cc2c1[Si](C(C)C)(C(C)C)O[C@H]2c1ccccc1`, the composite z-score in [1] is -0.509; in [2], -0.259; in experiment [3] it was -0.21; in experiment [5] it was 0.0736; in [6] it was -0.401; in experiment [7] it was 0.123. Besides, the composite z-score in [8] stood at 0.0624; in [9] it was 0.476; in [10], 0.656; in experiment [11], 0.15; in [13], 0.109; in experiment [14], 0.146. In addition, the composite z-score in [15] is -0.021; in experiment [16], -0.148; in [17], -0.0626; in [18] it was -0.213; in experiment [19] it was -0.0561; in [20] it was 0.181. Moreover, the z-score in experiment [4] is -1.11 (inactive); in [12], -0.904.

Turning to `C[C@@H](c1ccccc1)N1C(=O)[C@H]2[C@H]3[C@H](O)[C@H](O)CC(=NNC(=O)OCc4ccccc4)[C@H]3CC[C@H]2C1=O`, the composite z-score in experiment [1] was -0.0979; in [2], 0.24; in experiment [3], 0.794; in [5], 0.0359; in [6], -0.354; in [7], 0.191. Moreover, the composite z-score in experiment [8] was -0.461; in [9], -0.415; in experiment [10], 0.0683; in experiment [11] it was -0.269; in experiment [13] it was 0.495; in experiment [14], 0.12. Also, the composite z-score is -0.726 in experiment [15]; -0.0735 in experiment [16]; 0.0815 in [17]; -0.0567 in experiment [18]; 0.464 in [19]; 0.284 in [20]. In addition, the z-score was 0.373 (inactive) in [4] and -2.23 in [12].

Consider `CO[C@@H]1COC(=O)CC=C[C@@H](C)[C@@H]2C=C[C@H](O)[C@@H](COC(=O)CCC[C@H]1C)O2`, for which the composite z-score in [1] is 0.686; in experiment [2], -0.177; in [3], -0.899; in experiment [5], 0.375; in [6], 0.329; in experiment [7], 1.21. Also, the composite z-score was 1.11 in experiment [8]; 1.25 in experiment [9]; 1.45 in experiment [10]; -1.05 in experiment [11]; 1.31 in experiment [13]; -0.859 in [14]. The composite z-score in [15] was -1.7; in [16], -0.0721; in experiment [17], 0.211; in experiment [18], -0.0755; in experiment [19], 0.962; in [20], -0.394. In addition, the z-score in experiment [4] is -1.09 (inactive); in experiment [12], -1.96.

For the compound `CN1C(=O)C2C=CC(C(O)c3ccc(I)cc3)N(NC(=O)OC(C)(C)C)C2C1=O` (stereo not given), the composite z-score in [1] was 1.22; in experiment [2], 0.829; in experiment [3] it was 1.05; in experiment [5], 0.599; in experiment [6] it was 1.24; in experiment [7] it was 0.04. For the same compound, the composite z-score was 0.925 in experiment [8]; -0.168 in experiment [9]; 0.599 in experiment [10]; 1.41 in experiment [11]; 0.0192 in experiment [13]; 0.526 in [14]. Moreover, the composite z-score is 0.202 in experiment [15]; -0.0165 in experiment [16]; 0.151 in experiment [17]; 1.26 in experiment [18]; 1.4 in experiment [19]; 1.01 in [20]. Also, the results for the z-score in experiment [4] and in experiment [12] were 2.31 (inactive) and 0.0411, respectively.
